Reference: the supplement of paper PMC11732987, “Enantioselective OTUD7B fragment discovery through chemoproteomics screening and high-throughput optimisation” (Communications Chemistry, 2025)

How the values were obtained:
Assay in all cases: log2 ratio of Biotin-Ahx-Ub-VS probe labelling (fragment/DMSO); higher = less target engagement (more negative = stronger competition), active = hit call of the paper (q ≤ 0.05, log2 ratio ≤ -1)
Settings in all cases: compound concentration: 200 uM; treatment time: 3 h
USP9X = USP9X (UniProt Q93008)
How it was run: (§1)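 Fragment (200 µM) or vehicle was incubated for 3 h with triplicate HEK293T lysate samples of 495 µg, which were then treated with Biotin-Ahx-Ub-VS at 0.5 µM final for 1 h. Labelled DUBs were enriched on NeutrAvidin, digested with LysC and trypsin, and analysed by diaPASEF LC-MS/MS. Values are average log2 fragment/vehicle ratios from an unpaired t-test on global-median-normalised Spectronaut label-free quantities, using proteins with ≥2 unique peptides.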

UniProt O00487 = biological target: UniProt O00487
How it was run: as §1

UniProt O00507 = biological target: UniProt O00507
How it was run: as §1

UniProt P51784 = biological target: UniProt P51784
How it was run: as §1

UniProt Q5T2D3 = biological target: T1, UniProt Q5T2D3
T1 sequence (whole entry): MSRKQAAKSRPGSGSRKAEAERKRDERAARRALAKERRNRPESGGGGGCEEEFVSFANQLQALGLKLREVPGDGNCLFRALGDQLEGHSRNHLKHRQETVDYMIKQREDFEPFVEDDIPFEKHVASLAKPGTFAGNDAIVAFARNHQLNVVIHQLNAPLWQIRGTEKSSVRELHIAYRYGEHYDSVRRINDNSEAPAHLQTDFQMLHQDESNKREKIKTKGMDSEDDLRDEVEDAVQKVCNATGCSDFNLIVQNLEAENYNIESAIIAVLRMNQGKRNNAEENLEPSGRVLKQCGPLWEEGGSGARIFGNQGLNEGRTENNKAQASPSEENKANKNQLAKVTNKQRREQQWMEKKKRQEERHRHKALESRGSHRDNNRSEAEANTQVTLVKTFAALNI
How it was run: as §1

UniProt Q8TE49 = biological target: T2, UniProt Q8TE49
T2 sequence (whole entry): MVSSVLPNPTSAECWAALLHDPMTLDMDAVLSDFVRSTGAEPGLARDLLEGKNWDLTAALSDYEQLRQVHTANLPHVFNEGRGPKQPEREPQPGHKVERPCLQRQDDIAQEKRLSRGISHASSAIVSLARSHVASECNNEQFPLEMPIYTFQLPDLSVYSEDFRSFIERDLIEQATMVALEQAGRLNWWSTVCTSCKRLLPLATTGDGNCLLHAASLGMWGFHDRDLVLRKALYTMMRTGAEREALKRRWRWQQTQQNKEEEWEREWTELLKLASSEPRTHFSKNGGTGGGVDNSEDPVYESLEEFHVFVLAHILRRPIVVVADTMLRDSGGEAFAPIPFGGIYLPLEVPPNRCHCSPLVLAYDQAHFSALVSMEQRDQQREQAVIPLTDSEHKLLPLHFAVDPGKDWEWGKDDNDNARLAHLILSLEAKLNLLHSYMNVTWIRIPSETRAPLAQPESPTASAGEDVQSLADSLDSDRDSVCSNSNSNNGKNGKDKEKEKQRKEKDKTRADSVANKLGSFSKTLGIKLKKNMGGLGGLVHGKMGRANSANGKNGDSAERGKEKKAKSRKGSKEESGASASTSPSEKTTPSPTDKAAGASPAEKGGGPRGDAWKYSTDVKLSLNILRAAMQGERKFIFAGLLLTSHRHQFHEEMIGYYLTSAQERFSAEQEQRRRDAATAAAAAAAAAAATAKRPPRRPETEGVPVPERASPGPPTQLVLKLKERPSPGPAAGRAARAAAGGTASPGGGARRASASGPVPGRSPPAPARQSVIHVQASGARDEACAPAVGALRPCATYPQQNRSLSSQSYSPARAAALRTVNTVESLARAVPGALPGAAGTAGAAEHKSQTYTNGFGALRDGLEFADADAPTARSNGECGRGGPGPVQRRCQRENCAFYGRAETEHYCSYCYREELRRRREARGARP
How it was run: as §1

UniProt Q9P2H5 = biological target: T3, UniProt Q9P2H5
T3 sequence (whole entry): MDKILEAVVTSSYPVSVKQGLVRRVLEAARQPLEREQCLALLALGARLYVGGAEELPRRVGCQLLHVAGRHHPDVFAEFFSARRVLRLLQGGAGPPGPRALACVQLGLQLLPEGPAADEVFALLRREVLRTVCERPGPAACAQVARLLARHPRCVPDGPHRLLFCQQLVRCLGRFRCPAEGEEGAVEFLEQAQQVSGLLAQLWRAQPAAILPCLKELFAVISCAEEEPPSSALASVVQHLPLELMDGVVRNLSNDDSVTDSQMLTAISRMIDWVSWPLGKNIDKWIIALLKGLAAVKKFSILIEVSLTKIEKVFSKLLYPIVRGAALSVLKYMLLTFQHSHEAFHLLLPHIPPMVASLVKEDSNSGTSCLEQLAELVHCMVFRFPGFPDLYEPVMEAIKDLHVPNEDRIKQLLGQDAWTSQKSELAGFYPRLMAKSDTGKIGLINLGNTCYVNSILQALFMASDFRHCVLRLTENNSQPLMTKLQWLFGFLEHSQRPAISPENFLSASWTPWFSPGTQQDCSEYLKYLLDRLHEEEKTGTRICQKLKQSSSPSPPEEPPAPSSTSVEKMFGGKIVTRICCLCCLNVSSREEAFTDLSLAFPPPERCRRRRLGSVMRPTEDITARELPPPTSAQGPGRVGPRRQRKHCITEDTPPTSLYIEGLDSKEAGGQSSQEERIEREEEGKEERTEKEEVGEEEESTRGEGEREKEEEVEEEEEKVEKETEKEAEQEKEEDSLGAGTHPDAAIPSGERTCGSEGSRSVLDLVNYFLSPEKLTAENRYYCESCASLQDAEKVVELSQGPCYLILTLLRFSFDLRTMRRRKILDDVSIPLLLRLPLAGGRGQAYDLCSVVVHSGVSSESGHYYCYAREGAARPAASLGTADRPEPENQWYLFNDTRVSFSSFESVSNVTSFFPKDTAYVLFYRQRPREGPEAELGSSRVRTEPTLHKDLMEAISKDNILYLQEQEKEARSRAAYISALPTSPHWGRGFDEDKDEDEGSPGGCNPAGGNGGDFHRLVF
How it was run: as §1

UniProt Q9UGI0 = biological target: T4, UniProt Q9UGI0
T4 sequence (whole entry): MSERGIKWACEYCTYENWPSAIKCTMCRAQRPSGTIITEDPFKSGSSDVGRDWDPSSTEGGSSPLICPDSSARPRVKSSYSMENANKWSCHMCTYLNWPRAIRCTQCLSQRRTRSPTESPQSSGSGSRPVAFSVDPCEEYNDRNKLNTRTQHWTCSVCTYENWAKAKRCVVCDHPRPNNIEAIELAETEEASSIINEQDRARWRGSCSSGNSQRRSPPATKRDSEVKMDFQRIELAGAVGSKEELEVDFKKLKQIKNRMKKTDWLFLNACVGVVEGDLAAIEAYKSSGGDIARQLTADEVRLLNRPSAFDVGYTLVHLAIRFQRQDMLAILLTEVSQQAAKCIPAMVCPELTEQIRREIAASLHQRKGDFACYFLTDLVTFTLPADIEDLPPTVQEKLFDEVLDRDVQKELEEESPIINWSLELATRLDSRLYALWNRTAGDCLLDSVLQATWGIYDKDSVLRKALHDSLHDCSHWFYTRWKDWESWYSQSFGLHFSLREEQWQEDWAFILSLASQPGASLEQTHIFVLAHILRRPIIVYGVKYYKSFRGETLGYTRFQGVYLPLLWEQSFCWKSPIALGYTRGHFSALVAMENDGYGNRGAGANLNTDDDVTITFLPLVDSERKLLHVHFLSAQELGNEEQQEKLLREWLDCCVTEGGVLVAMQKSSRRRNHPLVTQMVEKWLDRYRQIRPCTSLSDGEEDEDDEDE
How it was run: as §1

YOD1 = biological target: T5, YOD1 (UniProt Q5VVQ6)
T5 sequence (whole entry): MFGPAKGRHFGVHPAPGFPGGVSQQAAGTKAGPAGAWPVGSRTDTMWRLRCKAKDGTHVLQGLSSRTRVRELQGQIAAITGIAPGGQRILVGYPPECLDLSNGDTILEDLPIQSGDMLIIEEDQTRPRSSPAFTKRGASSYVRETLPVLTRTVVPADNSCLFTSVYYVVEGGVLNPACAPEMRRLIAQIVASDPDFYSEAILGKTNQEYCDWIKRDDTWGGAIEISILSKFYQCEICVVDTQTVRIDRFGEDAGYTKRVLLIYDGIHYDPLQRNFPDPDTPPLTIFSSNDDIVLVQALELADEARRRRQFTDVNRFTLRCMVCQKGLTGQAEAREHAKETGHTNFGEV
How it was run: as §1

Measured: log2 ratio of Biotin-Ahx-Ub-VS probe labelling

UniProt P51784, sequence (P51784 whole entry): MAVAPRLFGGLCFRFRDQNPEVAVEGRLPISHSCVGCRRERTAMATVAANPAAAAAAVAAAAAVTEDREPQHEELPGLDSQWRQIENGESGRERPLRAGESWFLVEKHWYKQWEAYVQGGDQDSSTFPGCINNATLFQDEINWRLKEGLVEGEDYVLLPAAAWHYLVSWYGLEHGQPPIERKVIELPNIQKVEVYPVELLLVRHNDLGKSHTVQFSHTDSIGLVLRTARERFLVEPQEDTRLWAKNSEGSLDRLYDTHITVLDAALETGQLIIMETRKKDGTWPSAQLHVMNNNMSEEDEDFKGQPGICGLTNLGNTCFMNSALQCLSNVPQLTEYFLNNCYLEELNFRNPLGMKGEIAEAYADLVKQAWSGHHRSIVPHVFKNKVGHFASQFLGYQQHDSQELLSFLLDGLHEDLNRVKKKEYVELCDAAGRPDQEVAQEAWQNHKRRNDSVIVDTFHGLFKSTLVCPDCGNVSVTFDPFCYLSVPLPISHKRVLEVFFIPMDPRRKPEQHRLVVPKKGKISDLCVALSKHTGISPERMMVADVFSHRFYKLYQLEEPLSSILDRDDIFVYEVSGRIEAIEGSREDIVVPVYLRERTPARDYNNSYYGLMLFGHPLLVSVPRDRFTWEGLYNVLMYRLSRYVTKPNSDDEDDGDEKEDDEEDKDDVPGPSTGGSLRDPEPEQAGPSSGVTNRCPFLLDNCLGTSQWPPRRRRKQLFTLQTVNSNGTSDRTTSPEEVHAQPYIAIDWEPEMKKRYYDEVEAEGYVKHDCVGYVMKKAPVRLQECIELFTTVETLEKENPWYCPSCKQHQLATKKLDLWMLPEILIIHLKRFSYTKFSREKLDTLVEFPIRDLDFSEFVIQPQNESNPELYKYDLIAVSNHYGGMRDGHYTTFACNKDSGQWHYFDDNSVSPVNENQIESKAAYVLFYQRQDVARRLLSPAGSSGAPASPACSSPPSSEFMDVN
UniProt O00487, sequence (O00487 whole entry): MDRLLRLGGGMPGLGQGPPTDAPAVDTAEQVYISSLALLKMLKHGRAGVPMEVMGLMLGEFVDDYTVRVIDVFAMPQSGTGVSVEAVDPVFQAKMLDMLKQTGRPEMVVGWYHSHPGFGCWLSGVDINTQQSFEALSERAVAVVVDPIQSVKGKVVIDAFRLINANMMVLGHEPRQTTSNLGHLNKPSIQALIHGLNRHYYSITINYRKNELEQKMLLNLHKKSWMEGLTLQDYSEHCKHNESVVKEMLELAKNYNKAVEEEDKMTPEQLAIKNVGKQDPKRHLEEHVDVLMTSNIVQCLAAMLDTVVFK
UniProt O00507, sequence (O00507 whole entry): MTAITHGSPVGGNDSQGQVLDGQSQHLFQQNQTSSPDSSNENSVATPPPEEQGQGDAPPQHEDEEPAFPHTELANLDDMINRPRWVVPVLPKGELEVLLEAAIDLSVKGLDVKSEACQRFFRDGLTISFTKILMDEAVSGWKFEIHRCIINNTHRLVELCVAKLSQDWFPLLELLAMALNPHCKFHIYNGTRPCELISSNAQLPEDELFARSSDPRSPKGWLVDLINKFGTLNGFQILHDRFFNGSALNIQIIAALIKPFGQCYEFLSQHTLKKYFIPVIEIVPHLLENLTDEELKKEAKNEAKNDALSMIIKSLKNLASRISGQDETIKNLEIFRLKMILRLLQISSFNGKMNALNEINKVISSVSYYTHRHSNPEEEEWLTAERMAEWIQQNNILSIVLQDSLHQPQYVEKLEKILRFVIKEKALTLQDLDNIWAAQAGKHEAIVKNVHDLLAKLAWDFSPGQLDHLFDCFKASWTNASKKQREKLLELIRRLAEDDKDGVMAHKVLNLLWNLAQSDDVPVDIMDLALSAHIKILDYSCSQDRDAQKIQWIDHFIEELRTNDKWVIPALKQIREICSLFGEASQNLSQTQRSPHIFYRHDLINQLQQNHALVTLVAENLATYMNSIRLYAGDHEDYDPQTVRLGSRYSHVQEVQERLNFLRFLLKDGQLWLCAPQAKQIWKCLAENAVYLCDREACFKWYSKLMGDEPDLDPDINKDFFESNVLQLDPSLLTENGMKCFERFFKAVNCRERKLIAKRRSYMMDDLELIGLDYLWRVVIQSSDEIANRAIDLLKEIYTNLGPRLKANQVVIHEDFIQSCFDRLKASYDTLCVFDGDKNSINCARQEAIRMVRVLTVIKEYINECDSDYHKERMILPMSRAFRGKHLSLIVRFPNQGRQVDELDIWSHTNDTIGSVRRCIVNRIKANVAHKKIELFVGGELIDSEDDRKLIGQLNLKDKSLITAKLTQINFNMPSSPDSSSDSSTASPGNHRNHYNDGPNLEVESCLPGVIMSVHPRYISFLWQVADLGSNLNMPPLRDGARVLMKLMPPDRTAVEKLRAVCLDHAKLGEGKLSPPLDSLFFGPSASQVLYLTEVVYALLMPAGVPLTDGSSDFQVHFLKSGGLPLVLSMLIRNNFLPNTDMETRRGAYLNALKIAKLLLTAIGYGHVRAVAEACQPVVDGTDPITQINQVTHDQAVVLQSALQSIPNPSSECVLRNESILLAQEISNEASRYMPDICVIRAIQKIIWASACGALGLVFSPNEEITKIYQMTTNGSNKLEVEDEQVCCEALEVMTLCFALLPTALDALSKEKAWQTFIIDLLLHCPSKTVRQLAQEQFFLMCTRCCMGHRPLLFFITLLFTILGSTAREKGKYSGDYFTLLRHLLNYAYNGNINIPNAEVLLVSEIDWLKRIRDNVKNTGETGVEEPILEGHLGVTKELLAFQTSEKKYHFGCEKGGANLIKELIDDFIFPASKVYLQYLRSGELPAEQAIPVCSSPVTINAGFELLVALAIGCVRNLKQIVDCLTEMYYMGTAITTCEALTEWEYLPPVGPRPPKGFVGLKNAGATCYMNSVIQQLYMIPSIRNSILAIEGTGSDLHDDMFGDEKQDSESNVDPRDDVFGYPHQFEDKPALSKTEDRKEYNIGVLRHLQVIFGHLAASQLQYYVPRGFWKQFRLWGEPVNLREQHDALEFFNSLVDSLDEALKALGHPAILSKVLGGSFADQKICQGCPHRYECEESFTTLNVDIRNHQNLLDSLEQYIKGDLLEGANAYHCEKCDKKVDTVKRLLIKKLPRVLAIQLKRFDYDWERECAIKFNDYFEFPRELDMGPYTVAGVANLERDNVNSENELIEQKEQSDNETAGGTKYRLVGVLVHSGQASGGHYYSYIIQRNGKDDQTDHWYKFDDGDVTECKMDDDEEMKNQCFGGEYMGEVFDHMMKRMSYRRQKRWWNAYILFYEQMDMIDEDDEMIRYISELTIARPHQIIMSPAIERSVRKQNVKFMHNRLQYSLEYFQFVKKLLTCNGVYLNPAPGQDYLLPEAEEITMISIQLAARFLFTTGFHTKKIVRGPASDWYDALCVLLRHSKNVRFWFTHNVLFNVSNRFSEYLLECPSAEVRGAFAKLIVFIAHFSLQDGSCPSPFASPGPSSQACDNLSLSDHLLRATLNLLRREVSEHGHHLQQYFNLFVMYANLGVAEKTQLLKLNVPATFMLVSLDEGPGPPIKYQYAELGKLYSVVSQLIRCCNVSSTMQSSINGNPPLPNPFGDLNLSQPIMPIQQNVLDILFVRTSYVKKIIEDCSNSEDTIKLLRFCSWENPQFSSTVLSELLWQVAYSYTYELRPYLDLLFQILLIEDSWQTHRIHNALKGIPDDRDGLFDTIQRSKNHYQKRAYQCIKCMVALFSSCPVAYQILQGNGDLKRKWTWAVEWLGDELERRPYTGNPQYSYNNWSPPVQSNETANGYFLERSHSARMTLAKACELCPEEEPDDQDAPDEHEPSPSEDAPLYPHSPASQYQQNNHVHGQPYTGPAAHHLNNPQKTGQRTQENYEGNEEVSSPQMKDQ

Cc1c(C#N)c(NC(=O)CCl)n(Cc2ccco2)c1C
inactive: USP9X -0.241 | UniProt O00487 -0.177 | UniProt O00507 -0.255 | UniProt P51784 -0.349 | UniProt Q5T2D3 -0.169 | UniProt Q9P2H5 -0.304 | UniProt Q9UGI0 -0.313 | YOD1 -0.0342
active: UniProt Q8TE49 -2.48
